Consider 15 compounds from PubChem BioAssay (NCATS).

Inconclusive results are not listed. Unmarked numbers belong to inactive results. Activity calls are given as the source filed them. The call rests on the fitted dose curve; in most records, active means well fitted cell-killing curve with a large enough effect; inconclusive means small, poorly fitted or top-dose-only effect; inactive means flat fitted curve, though single readings scatter.
On the % scale 0 is the no-effect control and ±100 the full control effect.

The test in a line: HepG2 cells viability qHTS for Zika virus inhibitors (AID 1347168). The note with it: Zika counter-screen; series mostly up to 45.9 µM; activity change, negative = cytotoxicity: at the top concentration. The text has this:
Avindra Nath, Ph.D., National Institute of Neurological Disorders and Stroke (NINDS), Bethesda, MD
Radhakrishnan Padmanabhan, Ph.D., Georgetown University (GU), Washington D.C.
Zika Virus causes congenital defects, including microcephaly and is associated with Guillain-Barre syndrome, eningoencephalitis and myelitis in infected adult. […] Using a target-based approach, we hope to establish a screening paradigm to uncover novel, cell-active NS2B-NS3 protease (Zika Virus) specific inhibitors from NCATS' collection of small molecules using qHTS.
Four assay panel was created to identify potential Zika Virus inhibitors. Namely, (1) GU unlinked NS2B-NS3 AMC tagged protease qHTS, (2) GU unlinked NS2B-NS3 Rhodamine tagged protease qHTS, (3) NINDS linked NS2B-NS3 AMC tagged protease qHTS, (4) NINDS linked NS2B-NS3 Rhodamine tagged protease qHTS. Identified inhibitors were screened against the Vero and HepG2 cell viability assays using CellTiter Glo to exclude cytotoxic compounds.
Early Translation Branch (ETB)
National Center for Advancing Translational Sciences (NCATS), Rockville, MD
National Institute of Health (NIH), Bethesda, Maryland
Vero and HepG2 Cell Viability Assay:
Vero and HepG2 cell cytotoxicity were determined using a luminescent readout with CellTiter Glo reagent (Promega, Madison, WI), which is based on measuring the ATP content within cells. Briefly, 4 microL of Vero or HepG2 cells at 2.5 x 10^5 cells/mL in DMEM containing 4% FBS were dispensed into 1536-well solid bottom tissue treated white plate using a Multidrop Combi dispenser (Thermo Scientific). Plates were incubated at 37 degrees C, 95% humidity, and 5% CO2 overnight to allow for cell attachment. Compounds were dissolved in DMSO at different concentrations and transferred via pintool (Wako Automation), for a final concentration of 0.029 µM - 57 microM. Plates were again incubated for 24 to 48 hours, followed by a 2 microL addition of CellTiter Glo. Finally, plates were incubated for 30 minutes at 37 degrees C and 5% CO2 before being read on a ViewLux (Perkin Elmer) for luminescence.
For orientation: qHTS replaces the single test concentration by a dilution series.
Regarding `Cc1cc(SCc2sc(-c3ccc(C(F)(F)F)cc3)nc2C)ccc1OCC(=O)O`, the outcome was inactive.

Regarding `COc1ccccc1-c1cccc(-c2c(O)c3cc(C#N)c(Cl)cc3[nH]c2=O)c1`, the “activity change, negative = cytotoxicity” value is -7.54%.

Consider `Cc1[nH]c(=O)c(C#N)cc1-c1ccncc1`, for which the “activity change, negative = cytotoxicity” value was 6.7%.

With `CCCCNc1cc(C(=O)O)cc(S(N)(=O)=O)c1Oc1ccccc1`, the “activity change, negative = cytotoxicity” value is 7.58%.

On to `CC(C)(Sc1ccc(CCN(CCCCC2CCCCC2)C(=O)NC2CCCCC2)cc1)C(=O)O`, for which the outcome was inactive.

`O=c1n(CCCN2CCN(c3cccc(Cl)c3)CC2)nc2ccccn12`: the “activity change, negative = cytotoxicity” value was -8.32%.

Regarding `O=C(C1CC1)N1CC[C@@H](Cn2c(-c3ccc(-c4ccc5occc5c4)cc3)nc3cnccc32)C1`, the “activity change, negative = cytotoxicity” value is -1.95%.

For the compound `CCCc1nc2c(C)cc(-c3nc4ccccc4n3C)cc2n1Cc1ccc(-c2ccccc2C(=O)O)cc1`, the “activity change, negative = cytotoxicity” value was 5.4%.

With `COCC(=O)NCC=Cc1ccc2ncnc(Nc3ccc(Oc4ccc(C)nc4)c(C)c3)c2c1`, the “activity change, negative = cytotoxicity” value was -14.2%.

Take `CCN(CC)CCCC(C)Nc1ccnc2cc(Cl)ccc12` (stereo not given): the “activity change, negative = cytotoxicity” value is -13.5%.

`Cn1cnc([N+](=O)[O-])c1Sc1ncnc2nc[nH]c12`: the “activity change, negative = cytotoxicity” value was -18.7% [at 91.6 µM].

Take `Cc1[nH]c(=O)c(C#N)cc1-c1ccc2nccn2c1`: the “activity change, negative = cytotoxicity” value is 4.07%.

As to `COc1ccc(-c2ccc3c(N4CCOCC4)nc(N4C[C@@H](C)O[C@@H](C)C4)nc3n2)cc1CO`, the “activity change, negative = cytotoxicity” value was 2.16%.

As to `CC(C)c1onc(-c2c(Cl)cccc2Cl)c1COc1ccc(/C=C/c2cccc(C(=O)O)c2)c(Cl)c1`, the “activity change, negative = cytotoxicity” value was 16.5%.

Consider `CCn1cc(C(=O)O)c(=O)c2cc(F)c(N3CCNC(C)C3)c(F)c21` (stereo not given), for which the call was inactive.
